# Compound activity (PubChem BioAssay)
# Mtb betalactam: beta-lactam sensitization of Mtb H37Rv; M. tuberculosis H37Rv growth with meropenem, percent inhibition; inhibition, % at 25 µM; hit rate 0.27% among 330,000; AID 434955; call rule not given here;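 note: growth measured after seven days incubation then overnight dye step; 0% = bacteria only wells and 100% = bacteria with antibiotic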
# GDH-TPI counter: counter-screen for M. tuberculosis FBA inhibitors: GDH-TPI coupled enzymes; inhibition, % at 4.8 µM; hit rate 1.2% among 360,000; GDH-TPI coupled enzyme counterscreen, NADH absorbance;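 note: 0% = DMSO wells and 100% = wells lacking the enzyme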
# Mtb FBA inh: Mtb fructose-bisphosphate aldolase inhibition; P9WQA3; purified M. tuberculosis FBA, fluorescence read-out; inhibition, % at 1 µM; hit rate 2.3% among 360,000; in the data active = inhibition above about 27%;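 note: 0% = vehicle and 100% = reference inhibitor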
# Target sequence (P9WQA3 whole entry, looked up): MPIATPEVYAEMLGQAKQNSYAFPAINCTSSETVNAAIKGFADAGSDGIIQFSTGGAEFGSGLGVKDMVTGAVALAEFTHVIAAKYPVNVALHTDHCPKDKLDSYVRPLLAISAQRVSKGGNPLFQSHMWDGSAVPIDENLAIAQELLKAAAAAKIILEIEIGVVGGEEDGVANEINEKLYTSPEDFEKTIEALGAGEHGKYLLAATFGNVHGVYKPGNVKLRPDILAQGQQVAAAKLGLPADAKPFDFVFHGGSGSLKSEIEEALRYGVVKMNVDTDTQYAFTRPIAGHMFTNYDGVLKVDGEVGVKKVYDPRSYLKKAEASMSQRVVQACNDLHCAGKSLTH
# MazEF act: increases E. coli MazEF RNase cleavage of RNA | AID 504720 | hit rate 0.32% among 350,000 | P0AE70 | FAM/BHQ RNA-DNA oligo cleavage fluorescence, 5 h | activation, % at 20 µM; in the data active = activation above about 50%
# Target sequence (P0AE70 whole entry, looked up): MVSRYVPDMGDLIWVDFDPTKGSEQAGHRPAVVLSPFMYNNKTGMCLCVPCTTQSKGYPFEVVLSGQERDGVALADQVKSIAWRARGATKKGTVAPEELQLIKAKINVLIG
# CCHF vOTU inh: CCHFV vOTU protease inhibition; hit rate 0.55% among 370,000; inhibition, % at 11.5 µM; Pep-AMC fluorescence; note: 0% = vehicle wells with enzyme and 100% = no enzyme wells
# * = called active by the depositor; ? = inconclusive; / = no result given; + = active, no number. Shown are actives, neighbours in structure and some others; about 4% of the full set was active somewhere. Cut-off read from the data, not from the text of the source, unless noted: active = inhibition above about 30%; inactive = the rest.
SMILES,Mtb betalactam,GDH-TPI counter,Mtb FBA inh,MazEF act,CCHF vOTU inh
CC1C(=O)NN=C1C(=O)N/N=C\c1ccc(O)cc1O (centres undefined),7.2,61.7*,-2.8,0.0,3.6
O=C(COc1coc(CN2CCc3ccccc3C2)cc1=O)Nc1ccc(F)cc1F,1.2,2.1,-0.9,211.4*,-14.2
CCOC(=O)c1c(-c2ccccc2)oc2ccc(OC(C)C(=O)O)cc12 (centres undefined),-3.5,14.0,164.9*,-10.7,-66.6
COCCCn1c(N)c(C(=O)OCCOC)c2nc3ccccc3nc21,-10.9,14.2,+,-1.6,-237.7
CC(C)C(C(=O)NCc1ccccc1)N1CCN(CCN2CCOCC2)CC1 (centres undefined),/,/,/,/,-1.3
COc1ccc2[nH]c(C)c(C(=O)CN3CCN(C/C=C/c4ccccc4)CC3)c2c1,-5.2,-5.6,-2.1,3.2,30.7*
Cc1ccc(-c2nnc(SCC(=O)c3ccc(O)c(O)c3)n2-c2ccc(Cl)cc2)cc1,/,/,/,/,10.9
Cc1ccc(NC(=O)c2cccc3c2-c2ccccc2C3=O)c(C)c1,/,/,/,/,3.3
CCC(C)(C)C(=O)N1CCC(C(=O)NC2CCCc3ccccc32)CC1 (centres undefined),/,/,/,/,-7.9
CCNc1nnc(-c2ccncc2)s1,-2.1,21.0,136.0*,-1.2,-114.7
COc1cc(/C=N/Nc2nc(=O)[nH]nc2C)cc([N+](=O)[O-])c1O,0.7,38.0*,-11.5,1.2,4.2
Cc1nn(-c2ccccc2)c(C)c1N,-7.6,-7.9,-0.3,-3.2,7.9
COC(=O)c1[nH]c2c(c1C(=O)OC)CCc1ccccc1-2,-2.4,30.5,120.5*,-12.7,-99.0
Cc1cc(C(=O)N/N=C/c2ccc(-c3cccc(Cl)c3Cl)o2)n[nH]1,1.2,-0.8,3.1,50.8*,-10.0
Cc1ccsc1/C=N/NC(=O)c1ccc(Cn2cc(Br)cn2)o1,-4.4,35.0*,1.9,-0.3,18.8
CCOc1ccc(-c2cncc3nccn23)cc1,/,6.2,+,/,-279.0
COc1ccccc1-c1cc2nc(C)c(CCC(=O)NCc3ccc(F)cc3)c(C)n2n1,38.4,13.8,13.2,3.1,-15.8
CN(C)Cc1c(O)ccc2c(-c3ccccc3)cc(=O)oc12,0.6,3.1,10.3,-16.7,-7.9
COc1ccc2c(C)c(Cl)c(=O)oc2c1,-7.0,15.9,152.6*,-10.2,-107.5
Cc1cc(C)nc(N/N=C/c2ccc(N3CCOCC3)cc2)n1,-7.4,35.3*,-0.3,1.5,7.6
CCOC(=O)[C@]12CCCCC/C=C\1N(CCc1ccc(Cl)cc1)C(=O)[C@H]2CC(=O)NCc1cccc(C(F)(F)F)c1,/,/,/,/,26.0
CCc1cccc(NC(=O)CNC(=O)N2CC(=O)Nc3ccccc32)c1,3.5,5.2,-0.4,2.9,-16.0
CCn1c(-c2ccc(N(C)C)cc2)nc2ccccc21,2.1,17.4,+,-8.5,-67.0
COc1ccccc1CNC(=O)NNC(=O)CCn1nc(C)c([N+](=O)[O-])c1C,/,/,/,/,-0.7
CNc1ccccc1C(=O)OCC(C)=O,0.4,6.9,62.5*,4.2,/
SMILES,Mtb betalactam,GDH-TPI counter,Mtb FBA inh,MazEF act,CCHF vOTU inh
N#Cc1c(-c2ccco2)cc(-c2cccnc2)nc1N,-16.9,20.3,180.7*,8.5,-189.8
Cc1ccc(/C=C2/SC(=S)N(c3ccc(S(=O)(=O)Nc4nccs4)cc3)C2=O)cc1,11.3,39.3*,1.7,-8.5,14.1
FC(F)Sc1ccc(NC(=S)NC(c2ccccc2)c2ccccc2)cc1,54.0,1.0,-5.1,127.1*,3.1
CCN1CCN(c2nc(C)nc3c2sc(=S)n3C)CC1,/,34.6*,-0.5,9.8,14.8
O=C(c1ccc(O)cc1)c1ccc(O)cc1O,-2.0,34.8*,1.2,-1.2,7.0
O=C(NC1CCCCN(Cc2ccc(Cl)cc2)C1=O)c1ccc(Cl)cc1Cl (centres undefined),/,/,/,/,1.5
O=C(O)c1ccc(N/N=C/c2ccc(OC(=O)c3ccccc3Cl)cc2)cc1,1.1,40.7*,-0.8,-2.6,11.6
O=Cc1ccc(-c2cccs2)s1,/,27.6,+,3.2,-333.1
Cc1ccccc1CNc1ccc(C(CC(N)=O)NC(=O)c2ccc(Br)cc2)cc1[N+](=O)[O-] (centres undefined),24.5,5.8,-5.1,81.4*,-0.4
Cn1c(=O)c2c(ncn2CC(=O)Nc2nc(-c3ccccc3Cl)cs2)n(C)c1=O,1.0,2.7,-1.2,73.8*,-0.8
Cc1coc2c(C)c3oc(=O)c(CCC(=O)N4CCC(C(=O)NCCCC(=O)O)(c5ccccc5)CC4)c(C)c3cc12,?,12.2,23.3,-15.1,-11.8
CCn1c(SCC(=O)Nc2ccccc2-c2ccccc2)nnc1-c1ccc(Cl)cc1,/,/,/,/,5.4
COc1ccccc1C1Nc2ccccc2NC2=C1C(=O)CC(C)(C)C2 (centres undefined),1.6,26.5,-2.1,-18.0,18.9
COc1cc(OC)c(-c2nc3ccccc3s2)cc1OC,83.1,12.9,+,3.2,-265.0
CCCn1c(=N)c(C(=O)NCC2CCCO2)cc2c(=O)n3cccc(C)c3nc21 (centres undefined),-4.3,15.1,+,1.6,-254.3
COc1ccc(C2Nc3ccccc3NC3=C2C(=O)CC(C)(C)C3)cc1 (centres undefined),-4.3,10.7,2.0,-8.2,6.3
O=C(N/N=C/c1ccncc1)c1cc2ccccc2cc1O,2.6,18.2,-1.3,-0.7,12.4
c1ccc(Sc2ncnc3c2oc2ccccc23)nc1,-11.1,13.9,1.6,14.8,13.3
O=C(NCCC1=CCCCC1)C1CCN(S(=O)(=O)c2ccccc2[N+](=O)[O-])CC1,/,/,/,/,-4.6
O=C(N/N=C/C(Cl)=C/c1ccccc1)c1cnccn1,19.1,86.4*,-6.4,-6.7,19.7
CN(CCOC(=O)c1cc2ccccc2o1)C1CN(Cc2cn(Cc3cccc(F)c3)nn2)S(=O)(=O)C1 (centres undefined),/,/,/,/,-9.2
CCCC(=O)Nc1nc2ccc(C(=O)OCC)cc2s1,-4.0,-3.8,1.6,8.6,-6.8
COc1ccc2nc3ccccc3nc2c1NC(=O)c1ccc(Cl)cc1Cl,-2.0,4.6,-0.3,+,-1.9
O=C(NCCc1nc2ccccc2[nH]1)/C(=C/c1ccco1)NC(=O)c1ccc(Br)o1,-1.7,33.5*,-2.2,10.9,0.9
CCc1ccc2[nH]cc(S(=O)(=O)c3ccc(C)c(C)c3)c(=O)c2c1,-0.8,-11.2,0.2,0.6,-2.0
SMILES,Mtb betalactam,GDH-TPI counter,Mtb FBA inh,MazEF act,CCHF vOTU inh
CCOC(=O)Cn1cc(/C=N/NC(=O)c2ccc(C#N)cc2F)c2ccccc21,-12.3,33.8*,-0.8,-0.3,0.1
COC(=O)[C@]12C[C@H](CC(=O)N3CCC(c4ccccc4)CC3)C(=O)N(Cc3cccc4ccccc34)C1=C[C@H](COCc1ccccc1)O[C@@H]2C,/,/,/,/,12.0
COc1ccc2c(c1)oc(=O)c1c3ccccc3[nH]c21,/,14.8,15.1,-2.3,-1.5
CCC(NC(=O)Cc1c(C)c2ccc(OC)c(C)c2oc1=O)C(=O)NC(Cc1ccc(Cl)cc1)C(=O)O (centres undefined),-7.0,19.6,143.1*,3.9,-84.3
Cc1ccc2nc(-c3ccc(NC(=O)COCC(=O)O)cc3)sc2c1,-8.2,24.5,136.4*,0.5,-40.3
COC(=O)C1=C(C)OC(N)=C(C#N)C1c1ccsc1 (centres undefined),-1.6,-4.4,1.0,0.7,-6.1
O=C(NCC1CCCO1)c1ccc2c(c1)N(Cc1ccc(Cl)cc1)CCS2 (centres undefined),/,12.4,132.4*,-7.2,-93.1
CCCCNC(=O)C[C@H]1C[C@@]2(C(=O)OC)C(=C[C@H](COCc3ccccc3)O[C@@H]2C)N(Cc2ccco2)C1=O,/,/,/,/,1.9
